Source: PubChem
AHR activator = human AHR activation; 2.5% of 320,000 active; activation, % at 5 µM; AHR-responsive luciferase reporter cells, luminescence; in the data active = activation above about 47%;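 note: 0% = vehicle wells and 100% = reference agonist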
DAX1 inh-1 = blocks DAX1 repression of SF-1 activated StAR promoter; HEK293T StAR-luciferase reporter, SF-1/DAX-1 repression relief; inhibition, % at 6.8 µM; 1.1% of 370,000 active; AID 652010;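 active = inhibition above the mean over all tested compounds plus 3 SD, cut at about 3.6% in these data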;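 note: 0% = DAX-1 cells with DMSO and 100% = cells lacking DAX-1 with DMSO; higher inhibition means more luminescence from relief of DAX-1 repression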
DAX1 inh-2 = inhibits human nuclear receptor DAX1 | HEK293 Gal4-DAX1 luciferase reporter, luminescence | AID 504766 | 0.99% of 340,000 active | P51843 | inhibition, % at 6.75 µM;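 active = inhibition above the mean over all tested compounds plus 3 SD, cut at about 4.2% in these data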;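 note: 0% = DAX1-transfected cells with DMSO and 100% = empty-vector control cells with DMSO; inhibition shows as a rise in luminescence from relieved DAX1 repression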
ssDAF12 agonist = activates DAF-12 receptor from parasite S. stercoralis; activation, % at 6.8 µM; HEK293 ssDAF-12/GRIP1 lit1-tk-luc reporter, luminescence; % of 3 µM dafachronic acid response; 1% of 370,000 active; AID 652126;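 active = activation above the mean over all tested compounds plus 3 SD, cut at about 0.9% in these data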;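 note: 0% = DMSO-only wells and 100% = 3 µM delta7-dafachronic acid wells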
hcDAF-12 act = activates DAF-12 receptor from parasite H. contortus; 1.4% of 370,000 active; activation, % at 6.8 µM; HEK293 hcDAF-12 lit1-tk-luc reporter, luminescence; 0% DMSO, 100% Δ7-dafachronic acid;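 active = activation above the mean of all tested compounds plus 3 SD, cut at about 5.5% in these data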;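 note: 100% = response to 3 µM Δ7-dafachronic acid high control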
hgDAF-12 ag = hgDAF-12 agonism, primary luciferase screen | HEK293 GAL4-hgDAF12 UAS-luciferase reporter, agonist luminescence; normalized to butyrate control | activation, % at 6.8 µM | 1.8% of 370,000 active | AID 687014;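 active = activation above a cutoff set at the mean of all screened compounds plus 3 SD, cut at about 10% in these data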;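 note: 0% = DMSO wells and 100% = sodium butyrate wells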
LXRb hcDAF ctr = activates human LXR-beta, counter-screen for hcDAF-12 agonists; shares compounds with hcDAF-12 act; HEK293 Gal4-LXR tk-luc reporter, luminescence, 24 h; normalized: DMSO 0%, positive control 100%; activation, % at 6.8 µM; 3,400 tested, under 10 active; AID 743027;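 active = mean percent activation of the reporter above a cutoff set as the average over tested compounds plus their standard deviation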
Target sequence (P55055 whole entry, looked up, the tested form may be a part): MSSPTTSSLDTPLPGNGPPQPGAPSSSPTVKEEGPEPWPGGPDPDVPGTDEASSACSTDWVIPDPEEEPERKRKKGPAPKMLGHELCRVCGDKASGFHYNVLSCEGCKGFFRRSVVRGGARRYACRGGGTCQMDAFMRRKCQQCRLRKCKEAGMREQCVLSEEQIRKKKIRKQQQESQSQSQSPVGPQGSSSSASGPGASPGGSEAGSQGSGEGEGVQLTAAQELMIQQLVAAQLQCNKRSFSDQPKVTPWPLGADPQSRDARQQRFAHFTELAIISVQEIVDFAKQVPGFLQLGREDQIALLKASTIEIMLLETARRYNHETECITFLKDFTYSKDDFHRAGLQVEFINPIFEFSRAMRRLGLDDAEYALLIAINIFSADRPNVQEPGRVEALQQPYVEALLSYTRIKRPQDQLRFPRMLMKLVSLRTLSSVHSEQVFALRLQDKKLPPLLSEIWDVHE
hcDAF12 conf = confirmation of H. contortus DAF-12 agonists | shares compounds with hcDAF-12 act | HEK293 hcDAF-12 lit1-tk-luc reporter, luminescence; % of Δ7-dafachronic acid response | activation, % at 6.8 µM | 61% of 3,400 active | AID 743032;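 active = mean activation across triplicate tests above the threshold derived from the earlier primary screen, cut at about 5.5% in these data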;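 note: 0% = DMSO only wells and 100% = 3 µM Δ7-dafachronic acid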
The depositor's hits bear a star; x = no result given. The list is not random: actives were taken first. Their share in the collection is about 5.7%.

SMILES	AHR activator	DAX1 inh-1	DAX1 inh-2	ssDAF12 agonist	hcDAF-12 act	hgDAF-12 ag	LXRb hcDAF ctr	hcDAF12 conf
CCOc1ccccc1N1CCN(Cc2cnc(-c3ccccc3)[nH]2)CC1	0	0	3	0	-2	0	x	x
COC(=O)c1ccc2nc(NC(=O)COC(=O)CSc3nc(C)cc(C)n3)sc2c1	18	1	1	0	11*	5	0	5.9*
Clc1ccc(/C=C/c2ncc3ccccn23)cc1	9	3	2	1.6*	11*	11*	1	5
CCOc1ccc2nc(SCC(=O)Nc3ccc4c(c3)OCCO4)[nH]c2c1	27	0	0	-1	7.3*	3	0	1
O=C1Nc2ccc(C(=O)O)c(O)c2C1=O	x	0	-1	-1	0	-3	x	x
COc1ccc(OC)c(NC(=O)c2cccc3c2C(=O)N(C2CCCCC2)C3)c1	14	0	0	-1	-1	0	x	x
O=C(NNc1nc2ccccc2o1)c1ccccc1	-6	2	x	0	8.2*	11*	1	4
CC1(C)CC(=O)C=C(C2CC2)C1=O	x	1	x	-1	0	5	x	x
O=C1C=C(Nc2ccc(O)cc2)C(=O)c2ccccc21	33	-1	0	1	8.8*	7	1	6.6*
O=C(Nc1cc2c(ccc3ccccc32)oc1=O)C1CCCCC1	15	0	0	0	7.3*	-1	0	1
CCc1ccc(/C=C/C(=O)c2ccc(N3CCOCC3)cc2)cc1	0	0	-2	-2	6.8*	3	0	1
Cc1nnc(NC(=O)c2ccc3ccccc3n2)s1	22	4.3*	2	0	7.6*	5	1	9.1*
Cc1ccccc1NC(=O)N1c2ccccc2CC1C (stereo not drawn)	-10	0	-1	-2	-3	1	x	x
Cn1c(N)c(C(=O)COC(=O)Cc2c(F)cccc2Cl)c(=O)n(C)c1=O	0	0	-1	-1	0	1	x	x
Cn1ccnc1SCC(=O)c1c[nH]c2ccccc12	70*	3	2	3.8*	9.3*	10	1	7.4*
COc1ccc(NC(=O)c2oc3ccccc3c2NC(=O)c2ccco2)c(OC)c1	45	0	1	-1	-1	-2	x	x
Cc1cc(=O)n(CC(=O)O)c2ccccc12	0	0	1	-1	4	1	x	x
Cc1ccc(N2C(SCC(=O)O)=NC(=Nc3cccc(C)c3)C23CCCC3)cc1	1	0	1	-1	-1	-1	x	x
CCN(CC)c1ccc(/C=N/NC(=O)c2ccccn2)cc1	26	1	4	1	6.8*	11*	1	7.1*
CC(C)c1ccc(CN(C(=O)c2cc3ccccc3oc2=O)C2CCS(=O)(=O)C2)cc1 (stereo not drawn)	-1	0	0	-1	0	1	x	x
CNC(=O)NC(=O)C(OC(=O)CCNS(=O)(=O)c1ccccc1)c1ccccc1 (stereo not drawn)	-4	0	1	0	7.2*	1	0	1
O=C(/C=C/c1cccc([N+](=O)[O-])c1)N1CCN(C(=O)c2ccco2)CC1	1	0	-2	-2	-1	1	x	x
Cn1c(C(=O)Nc2ccc(Cl)cc2)cc2cc(Cl)ccc21	68*	0	0	0	8.3*	4	0	7.9*
COc1ccccc1N1C(=O)C(Cl)=C(Nc2ccccc2O)C1=O	x	0	1	1.5*	7.1*	0	0	3
COc1ccc(S(=O)(=O)N(C)C[C@H]2Oc3c(NC(=O)C4CCCCC4)cccc3C(=O)N([C@H](C)CO)C[C@@H]2C)cc1	0	0	-1	-1	-1	-2	x	x
SMILES	AHR activator	DAX1 inh-1	DAX1 inh-2	ssDAF12 agonist	hcDAF-12 act	hgDAF-12 ag	LXRb hcDAF ctr	hcDAF12 conf
COc1ccc(Nc2nc(-c3ccccc3)c3ccccc3n2)cc1	37	0	0	-1	2	0	x	x
CCOC(=O)c1c(C)[nH]c(C(=O)OCC(=O)NCc2ccccc2)c1C	32	0	-1	-1	-1	3	x	x
Cc1ccc(NC(=O)COC(=O)/C=C/c2cccc(Cl)c2)cc1S(=O)(=O)N1CCOCC1	-1	0	1	0	8.7*	0	0	0
O=C(Cn1ccc([N+](=O)[O-])n1)N1CCc2ccccc21	-1	0	-1	0	-1	0	x	x
COc1ccc(-n2c(SCC(=O)Nc3ccccc3C)nc(O)c(Cc3ccccc3)c2=O)cc1	19	-1	0	0	3	3	x	x
COC(=O)C1CCN(c2nc3ccccc3nc2C(C#N)C(=O)NCCc2ccccc2)CC1 (stereo not drawn)	16	0	0	0	8.2*	-1	0	4
CCc1cccc(NC(=S)Nc2cccc3ccccc23)c1	78*	-1	1	0	7.4*	2	0	5.9*
COc1ccc(NC(=O)c2c(Cl)n(C)c3ccccc23)cc1	43	-1	-2	1.0*	8.2*	7	0	6.9*
O=C(OCC(=O)c1c[nH]c2ccccc12)c1cc2ccccc2cc1O	25	0	-1	-1	8.0*	1	0	4
Nn1c(=O)[nH]c2c([nH]c3ccccc32)c1=O	16	0	0	0	5	6	x	x
Nc1nc2c(ncn2[C@@H]2O[C@H](C(=O)NCC(F)(F)F)[C@@H](O)[C@H]2O)c(=O)[nH]1	x	0	x	-1	2	-3	x	x
Cc1ccc(S(=O)(=O)CCC(=O)N2CCc3ccccc32)cc1	10	1	0	1	6.8*	2	0	4
COc1c(Cl)cccc1-c1cn2ccccc2n1	14	3	-1	0	7.3*	13*	1	7.7*
Cc1cc(N/N=C/c2ccc(O)cc2O)nc(-c2ccccc2O)n1	12	x	-3	x	x	x	x	x
C=CC[C@@H](CC(=O)N(CCO)Cc1ccccc1)C(=O)N[C@H](COC(=O)[C@@H](CC=C)Cc1ccc(F)cc1)c1ccccc1	1	-1	0	-1	7.6*	0	0	1
Cc1cc2ccccn2c1C(=O)Nc1cccc(Cl)c1	36	1	2	1	7.0*	6	0	6.1*
